Source: PubChem BioAssay (National Center for Advancing Translational Sciences (NCATS))
ALDH1A1 inh – qHTS Assay for Inhibitors of Aldehyde Dehydrogenase 1 (ALDH1A1) | Purified ALDH1A1, NADH fluorescence, propionaldehyde substrate | Potency, µM (top dose mostly 75.3 µM), for the others: at the highest dose activity, negative = inhibition, actives largely listed as inhibitors | 220,000 tested, 7.3% active;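 note: potency is the fitted concentration of half-maximal effect; plate controls were no enzyme wells and a reference inhibitor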
Target sequence (P00352 whole entry, looked up): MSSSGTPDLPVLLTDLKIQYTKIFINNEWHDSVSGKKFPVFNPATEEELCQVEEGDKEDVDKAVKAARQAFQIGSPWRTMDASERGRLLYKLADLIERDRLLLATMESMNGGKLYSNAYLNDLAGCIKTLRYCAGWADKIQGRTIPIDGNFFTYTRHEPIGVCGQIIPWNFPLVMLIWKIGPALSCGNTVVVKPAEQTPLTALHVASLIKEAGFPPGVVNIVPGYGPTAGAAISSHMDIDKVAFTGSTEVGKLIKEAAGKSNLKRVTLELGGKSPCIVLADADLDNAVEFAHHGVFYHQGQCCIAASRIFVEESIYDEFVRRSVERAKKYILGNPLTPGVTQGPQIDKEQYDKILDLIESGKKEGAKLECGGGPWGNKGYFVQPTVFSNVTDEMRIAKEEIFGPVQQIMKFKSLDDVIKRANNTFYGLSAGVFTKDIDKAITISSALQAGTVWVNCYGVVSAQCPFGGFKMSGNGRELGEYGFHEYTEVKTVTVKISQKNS
HPGD inh – qHTS Assay for Inhibitors of HPGD (15-Hydroxyprostaglandin Dehydrogenase) | 15-hydroxyprostaglandin dehydrogenase [NAD(+)] (Homo sapiens), P15428 | purified HPGD, NADH fluorescence kinetic, PGE2 substrate | Potency, µM, without a hit: at the highest dose activity change, negative = inhibition, hits mostly inhibitors | 150,000 tested, 4.3% active; note: potency is the fitted concentration of half-maximal effect
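NADH formation kinetics: reaction with 30 uM PGE2 and 1 mM NAD+ (final), 20 nM enzyme, Tris-HCl pH 8 with Tween 20, after 15 min compound preincubation at room temperature. Fluorescence change, last versus first of five reads.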
PNC assembly inh – High Content Assay for Compounds that inhibit the Assembly of the Perinucleolar Compartment. activity change (PNC), negative = inhibition, % at 10 µM. PC3M PTB-GFP, PNC prevalence imaging, 16 h; active compounds read low. AID 2417, 2010. 140,000 tested, 3.1% active;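 active = readout at or below -70, meaning at least 70% loss of cells showing the perinucleolar compartment, a nuclear body marking cancer cells; inconclusive = readout between -30 and a set limit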;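 note: plate controls were DMSO wells for no effect and camptothecin positive control wells for full effect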
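Read-out is percentage of cells bearing a perinucleolar compartment, from automated 20x imaging of fixed, Hoechst-stained PC3M PTB-GFP cells. Cells were seeded 4 h, then exposed 16 h to compound (23 nl of library stock) in duplicate plates.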
LMNA splice mod – qHTS Assay for Modulators of Lamin A Splicing. HeLa LMNA splicing GFP/RFP minigene ratio, 48 h. Potency, µM (highest dose often 46.1 µM), inactives show at the top dose ratio change, negative = inhibition, usual class: inhibitors. 200,000 tested, 0.01% active; active = well fitted inhibition curve with a large enough effect in the signal ratio, with a control signal flat, not every such curve was filed as active; inconclusive = small, poorly fitted or top-dose-only effect, or effect the other way, or a change in a side signal; the % refers to the signal ratio; note: potency is the fitted concentration of half-maximal effect
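Read-out is the ratio of GFP to DsRed2 object intensity, acquired by 488 nm laser-scanning cytometry on HeLa lamin A-EGFP minigene reporter cells. Compound incubation 48 hrs at 37 °C in Opti-MEM with 2% FBS; DMSO 0.5% final.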
ALOX12 inhib – qHTS Assay for Inhibitors of 12-hLO (12-human lipoxygenase). purified 12-hLO, xylenol orange hydroperoxide absorbance. Potency, µM (titrated, usually from 57.1 µM), for the others: at the top dose activity change, negative = inhibition, hits mostly inhibitors. Polyunsaturated fatty acid lipoxygenase ALOX12 (Homo sapiens), P18054. 150,000 tested, 0.12% active; active = well fitted inhibition curve with a large enough effect; inconclusive = small, poorly fitted or top-dose-only effect; note: potency is the fitted concentration of half-maximal effect; nearly all actives have a fitted effect of over 55% in size
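Hydroperoxide output read as Fe(III)-xylenol orange absorbance, 573-to-405 nm ratio, after 30 min reaction with 40 uM arachidonic acid. Enzyme: 150 nM purified human 12hLO, 15 min compound preincubation; 25 mM Hepes pH 7.0, room temperature.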
* hit, by the source's call; ? = inconclusive; · = no result given; [ ] = another dose, or the depositor's remark. Rows were chosen to be rich in hits. Some 10% of all compounds tested hit in one or more screens of this group. Unless noted, calls come from the whole dose curve; as a rule, active = well fitted inhibition curve with a large enough effect (not every such curve was filed as active); inconclusive = small, poorly fitted or top-dose-only effect, or another doubt; inactive = no such curve, though single readings can be large or run the other way. Unless noted, % is set by controls: 0 for no effect and ±100 for the full control effect.

SMILES | ALDH1A1 inh | HPGD inh | PNC assembly inh | LMNA splice mod | ALOX12 inhib
O=C(OCC(=O)N1CCc2ccccc2C1)c1ccc(N2CCOCC2)c([N+](=O)[O-])c1 | 20µM* | · | 22.0 | ? | 0.9%
Cc1c(C(=O)OCC2CCCO2)[nH]c2c1C(=O)CC(c1ccco1)C2 (stereo not drawn) | 7.08µM* | ? | 38.8 | ? | -16.1%
C=CCN1C(=O)C(O)(CC(=O)c2ccco2)c2cc(Br)ccc21 (stereo not drawn) | 7.94µM* | · | · | · | ·
CC(C)=NNc1nc(-c2ccc([N+](=O)[O-])cc2)cs1 | -3.0% | · | · | ? | ·
CC1=C(C(=O)OCc2ccccc2)C(c2ccc(-c3ccccc3)cc2)NC(=O)N1CCCCCC(=O)O (stereo not drawn) | -8.5% | -9.6% | 47.4 | -10.7% | 0.8%
CCCCNC(=O)C(CC)Sc1nnc(-c2cccc(F)c2)c(-c2cccc(F)c2)n1 (stereo not drawn) | · | · | · | -3.3%[46 µM] | ·
Cc1ccccc1C(=O)NCCSc1ccccc1 | -0.6% | 20µM* | ? | 17.3% | -2.3%
C#Cc1ccc([C@@H]2C=C(C(=O)OCC=C)O[C@H](OCc3ccc(CO)cc3)C2)cc1 | 12.6µM* | · | · | · | ·
CC(=O)Nc1ccc(S(=O)(=O)Nc2ccc([N+](=O)[O-])cc2)cc1 | ? | 22.4µM* | · | -29.2% | -23.2%
COc1ccc(CN(C(=O)c2cnccn2)C(C(=O)NC(C)(C)C)c2cc(OC)c(OC)c(OC)c2)cc1 (stereo not drawn) | -0.6% | -1.0% | -94.9* | -5.8% | -6.2%
Cc1ccccc1OCC(=O)Nc1ccccc1N1CCCCC1 | -0.4% | -20.0% | -4.4 | ? | -6.8%
N#CCSc1nc2[nH]ncc2c(=O)n1-c1ccccc1Br | ? | ? | 21.5 | -5.9% | ?
CCN(CC)C(=O)CSc1nc(N)c2c3c(sc2n1)CC(C)CC3 (stereo not drawn) | -12.2% | 14.1µM* | 19.9 | ? | -1.3%
COc1ccc2cc(/C=C3\SC(=S)NC3=O)c(N3CCOCC3)nc2c1 | 21.9% | 20µM* | ? | ? | 5.9%
COc1cc(C(=O)Nc2nnc(CC(C)(C)C)s2)c([N+](=O)[O-])cc1OC | -2.2% | -13.8% | -7.2 | ? | -0.7%
Cc1ccccc1N=Cc1cccc(O)c1O | 5.01µM* | -7.0% | ? | -6.9% | -27.1%
COc1ccc(C(=O)COC(=O)CN2C(=O)C3C4C=CC(C5CC45)C3C2=O)cc1 (stereo not drawn) | 12.6µM* | -11.0% | -11.8 | -8.0% | -0.9%
Cn1cccc1-c1cc2n(n1)CCC(=O)N2CCCC(=O)NCc1cccc(Cl)c1 | · | · | · | 8.6%[46 µM] | ·
O=c1cc(-c2ccc(O)c(O)c2)oc2cc(OC3OC(CO)C(O)C(O)C3O)cc(O)c12 (stereo not drawn) | ? | -1.5% | · | · | -10.7%
CSc1sc(C)cc1C1C(C#N)=C(N)N(c2cccnc2)C2=C1C(=O)CC(C)(C)C2 (stereo not drawn) | 7.2% | · | ? | 6.6% | -6.9%
O=S(=O)(C/C(=C/CO)S(=O)(=O)c1ccccc1)c1ccccc1 | 12.6µM* | -5.3% | -94.8* | ? | -0.7%
COc1ccc(CCNC(=O)c2cc(Nc3ccccc3)nc3ccccc23)cc1OC | · | · | · | -1.3%[46 µM] | ·
O=C(NCC1CCCO1)c1cc(-c2ccccc2)on1 (stereo not drawn) | 1.9% | ? | ? | ? | -1.7%
c1nc(NCC2(N3CCOCC3)CCCCC2)c2ccsc2n1 | 4.1% | -18.4% | -100.0* | -14.6% | 3.4%
CC(C)C(=O)Nc1ccccc1C(=O)OCc1cc(=O)n2nc(C3CC3)sc2n1 | · | · | · | 1.7%[46 µM] | ·
c1ccc(CSc2nc3ncccc3[nH]2)cc1 | · | · | · | 8.3%[46 µM] | ·
O=C(Nc1ccccc1)C(=O)Nc1cccnc1 | 6.7% | · | · | · | ·
Cc1ccc(C(C[N+](=O)[O-])c2c(C)[nH]n(-c3ccccc3)c2=O)cc1 (stereo not drawn) | ? | -20.6% | 6.9 | ? | -6.4%
CC1=NN(Cc2ccccc2)C(=O)C1C(c1ccc(Cl)cc1)C(C#N)C#N (stereo not drawn) | 25.1µM* | 28.2µM* | -14.4 | -15.1% | -4.3%
